# Compound activity (PubChem BioAssay)
# USP2a block – inhibitors of human ubiquitin-specific protease USP2a | O75604 | USP2 core, Ub-CHOP2 coupled fluorogenic reporter, 485/531 | Potency, µM (highest dose often 38.3 µM), for inactives: at the highest dose activity change, negative = inhibition, actives largely listed as inhibitors | 0.01% of 330,000 active | AID 463254;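 further: plate controls were DMSO wells for no effect and full inhibition by NEM control for full effect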
# Target sequence (O75604 whole entry, looked up): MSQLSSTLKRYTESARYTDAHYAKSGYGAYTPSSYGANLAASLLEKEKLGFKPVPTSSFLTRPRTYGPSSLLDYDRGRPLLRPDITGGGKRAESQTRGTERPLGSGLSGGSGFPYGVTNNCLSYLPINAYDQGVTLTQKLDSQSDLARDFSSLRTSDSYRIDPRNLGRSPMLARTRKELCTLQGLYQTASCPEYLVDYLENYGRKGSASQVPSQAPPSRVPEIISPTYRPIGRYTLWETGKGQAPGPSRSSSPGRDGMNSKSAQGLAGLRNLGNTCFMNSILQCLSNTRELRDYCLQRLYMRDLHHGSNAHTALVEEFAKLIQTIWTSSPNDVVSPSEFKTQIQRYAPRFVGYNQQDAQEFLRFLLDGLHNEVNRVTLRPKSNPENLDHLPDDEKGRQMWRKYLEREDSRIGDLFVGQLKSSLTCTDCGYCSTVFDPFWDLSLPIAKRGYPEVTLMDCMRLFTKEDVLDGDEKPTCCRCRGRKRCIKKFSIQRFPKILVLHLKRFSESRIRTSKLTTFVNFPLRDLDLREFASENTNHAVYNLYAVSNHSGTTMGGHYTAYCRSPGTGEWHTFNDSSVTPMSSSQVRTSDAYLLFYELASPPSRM
#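 Deubiquitinase activity read as fluorescence (485/531 nm) after Ub-CHOP2 cleavage activates the enterokinase reporter on its substrate; USP2 core 10nM, Ub-CHOP2 and substrate 25nM each, 30min compound preincubation then 60min RT; data normalized to NEM, curves fitted.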
# Tb PGK inh – T. brucei PGK inhibition; P07378; PGK/GAPDH coupled, Kinase-Glo luminescence, 60 min; Potency, µM (top dose mostly 57.5 µM), for the others: at the top dose activity change, negative = inhibition, hits mostly inhibitors; 0.043% of 380,000 active; AID 602233; further: nearly all actives have a fitted effect of over 60% in size
#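 Luminescent ATP detection (Kinase-Glo Plus) follows a 60-minute room-temperature incubation, with wells lacking PGK as controls. Buffer: 100 mM TEA (pH 7.6), 5 mM MgCl2, 0.01% Tween-20. Coupling enzyme GAPDH (100 nM final) supplies unstable 1,3-BPG in-well.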
# Tb PFK block – blocks T. brucei phosphofructokinase; Potency, µM (top dose mostly 57.5 µM), for the others: at the highest dose activity, negative = inhibition, actives largely listed as inhibitors; AID 485367; O15648; 0.17% of 330,000 active; T. brucei PFK, ADP-Glo luminescence;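 further: 0% = uninhibited 1x PFK enzyme wells and -100% = no-enzyme wells; nearly all actives have a fitted effect of over 60% in size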
#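 1.25 nM PFK with 0.5 mM F6P and 0.1 mM ATP in 0.1 M TEA pH 8.0, 5 mM MgCl2, incubated 45 min at room temperature; ADP measured by ADP-Glo luminescence; compounds titrated up to 57 uM.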
# Chronic BCR inh – chronic active BCR signaling inhibition; 0.05% of 340,000 active; ABC-DLBCL IkBa-CBG/CBR reporter, luminescence ratio, 4 h; Potency, µM (highest dose often 46.1 µM), for the others: top-dose activity change, negative = inhibition, most hits filed as inhibitors; AID 493014; active means well fitted inhibition curve with a large enough effect in the signal ratio, with a control signal flat, not every such curve was filed as active; inconclusive means small, poorly fitted or top-dose-only effect, or effect the other way, or a change in a side signal; the % refers to the signal ratio;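 further: plate controls were basal doxycycline-induced cells for no effect and cells given 10 µM MG132 for full effect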
#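 TMD8 human ABC-DLBCL cells with doxycycline-inducible IκBα–green luciferase fusion and unfused red luciferase, in 0.5% FBS medium; compounds up to 46 uM, 4 h at 37C. Green/red luminescence ratio, filter-overlap corrected, fitted to concentration-response curves.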
# RGS4 inhibitor – blocks human RGS4-accelerated GTP hydrolysis | Transcreener GDP fluorescence polarization, RGS4-accelerated GTP hydrolysis | AID 504845 | 0.039% of 390,000 active | Potency, µM (titrated, usually from 114 µM), inactives show at the highest dose activity change, negative = inhibition, hits mostly inhibitors | P49798; further: nearly all actives have a fitted effect of over 75% in size
#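 MLSMR compounds (23 nl, pin-transferred) preincubated 10 min at room temperature with a 500nM (2x) first reagent, then RGS4 at 900nM (2x) plus Transcreener GDP mix added; fluorescence polarization (620/688 nm) read before and after 90 min at 30 °C.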
# Active calls of the source: *; i = inactive; ? = inconclusive; . = no result given; ! = repeats disagree. This is a sample that favours compounds with a hit; in the whole collection about 0.25% have one here. Unless noted, the call rests on the fitted dose curve; in most records, active means well fitted curve in the direction sought with a large enough effect; inconclusive means small, poorly fitted or top-dose-only effect, or another doubt; inactive means no such curve, though single readings can be large; an effect the other way counts as inactive or inconclusive. Unless noted, on the % scale 0 is the no-effect control and ±100 the full control effect; potency means the concentration at half of the fitted maximal effect.
SMILES,USP2a block,Tb PGK inh,Tb PFK block,Chronic BCR inh,RGS4 inhibitor
CCOc1ccc(NC(=S)NC(=O)/C=C/c2ccco2)cc1,0%,6%,1%,-8%,1%
Cc1ccc(NC(=O)CN2C(=O)N/C(=C/c3ccccc3OCc3cccc(C(=O)O)c3)C2=O)cc1,-1%,22µM*,?,?,-42%
Nc1ncnc2c1ncn2C1O[C@H](CO)[C@@H](O)[C@@H]1O (stereo partly drawn),1%,-4%,-9%,-2%,22%
O=C(O)COc1ccc2c(c1)O/C(=C\c1ccco1)C2=O,0%,28µM*,1%,2%,-2%
O=C1NC(=O)C(c2ccccc2[N+](=O)[O-])=C1Nc1ccc(O)c(Cl)c1,-3%,-11%,0%,?,12µM*!
O=C(NCC(c1ccco1)N1CCc2ccccc21)C(=O)Nc1ccccc1F (stereo not drawn),-1%,-2%,5%,-5%,-8%
O=C(Nc1cccnc1)c1coc(=O)c2ccccc12,0%,-7%,-4%,18µM*,-12%
O=C1C=C(NCc2ccc(Cl)cc2)CC(c2ccco2)C1 (stereo not drawn),4%,1%,-8%,6%,18%
O=C(O)C[C@@H]1C(=O)O[C@@H]2C(COC(=O)c3cc(O)c(O)c(O)c3)O[C@@H](OC(=O)c3cc(O)c(O)c(O)c3)[C@@H](OC(=O)c3cc(O)c(O)c4c3[C@H]1[C@H](O)C(=O)O4)[C@H]2OC(=O)c1cc(O)c(O)c(O)c1 (stereo partly drawn),0.89µM*,.,1.5µM*,?,.
O=C(Nc1cccnc1)c1ccccc1O,7%,-2%,4%,?,-3%
O=C1C=C(Nc2ccc(Cl)cc2Cl)CC(c2ccco2)C1 (stereo not drawn),1%,i,-1%,13µM*,-16%
CC(C(=O)O)N1C(=O)/C(=C/C=C/c2ccco2)SC1=S (stereo not drawn),?,7.9µM*,3µM*,7%,?
O=C(Cn1cc([N+](=O)[O-])cn1)Nc1ccc(Cn2cc(Br)cn2)cc1,2%,2%,27µM*,7%,-24%
O=C(NCC(c1ccco1)N1CCc2ccccc21)C(=O)Nc1ccc(F)cc1F (stereo not drawn),-2%,-2%,9%,9.2µM*,-18%
CC1(C)C2CCC1(C)C(NC(=O)COC(=O)c1ccc(S(C)(=O)=O)c([N+](=O)[O-])c1)C2 (stereo not drawn),.,.,.,.,-31%
C1CCC(NC(=NC2C3CC4CC(C3)CC2C4)N2CCOCC2)CC1 (stereo not drawn),.,.,.,.,0.34µM*
O=C(O)COc1ccc2c(c1)O/C(=C\c1cccs1)C2=O,2%,i,2%,-2%,-34%
CCCN1CCC(=O)N(CCSc2ccc(Br)cc2)CC1,.,.,.,.,-5%
C=C1C=CS(=O)(=O)N(Cc2ccccc2)C1,.,.,.,.,-10%
CC(=O)NC1=CC(=O)c2nonc2C1=O,.,.,.,.,-37%
OCC1OC(n2cnc3c(NC4CCCCC4)ncnc32)C(O)C1O (stereo not drawn),-1%,-6%,0%,13µM*,18%
COC(=O)c1ccc(Cn2cc([N+](=O)[O-])cn2)cc1,0%,-9%,-14%,-2%,-42%
NC(C(=O)O)c1nn[nH]n1 (stereo not drawn),.,.,.,.,-12%
Nc1nc(Cl)nc2c1ncn2[C@@H]1O[C@H](COP(=O)(O)OP(=O)(O)OP(=O)(O)O)[C@@H](O)[C@H]1O,.,.,.,.,0.53µM*
COC1OC(COC(=O)c2ccccc2)C(OC(=O)c2ccccc2)C1OC(=O)c1ccccc1 (stereo not drawn),-11%,-4%,-7%,0%,34%
Nc1ncnc2c1ncn2[C@@H]1O[C@H](COP(=O)(O)OP(=O)(O)OP(=O)(O)OP(=O)(O)OC[C@@H]2O[C@H](n3cnc4c(N)ncnc43)[C@@H](O)[C@H]2O)[C@@H](O)[C@H]1O,.,.,.,.,3µM*
COc1cc(NS(=O)(=O)c2ccc(NC(=S)NC(=O)/C=C/c3ccco3)cc2)ncn1,6%,20µM*,18%,7%,-19%
